In PubChem BioAssay (NCI):
About 79,000 compounds went through this panel and 15% of them were active in at least one assay; those are over-represented in the sample as a whole. The source made the active and inactive calls. Cut-off read from the data, not from the text of the source: active = growth inhibition above about 70%; inactive = the rest.

What was measured:
[1] = NCI Yeast Anticancer Drug Screen. Data for the rad50 strain (AID 155);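 note: 0% = growth of vehicle-only cultures of the same strain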; settings: S. cerevisiae rad50 strain growth inhibition; at 50.0 µM; active compounds read high
In short: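 Vehicle-treated cultures provide the reference for the growth inhibition reported for compound-exposed, repair-deficient yeast.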

[2] = NCI Yeast Anticancer Drug Screen. Data for the sgs1 mgt1 strain (AID 161);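 note: 0% = growth of cultures given vehicle only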; settings: S. cerevisiae sgs1 mgt1 strain, at 50.0 µM, active compounds read high
In short: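 Mutant yeast exposed to compound; growth scored against vehicle-only wells.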

[3] = NCI Yeast Anticancer Drug Screen. Data for the cln2 rad14 strain (AID 165);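 note: 0% = growth equal to vehicle treated cultures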; settings: S. cerevisiae cln2 rad14 strain, at 50.0 µM, active compounds read high
In short: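 Test compounds were added to cln2 rad14 yeast cultures; inhibition of growth was then determined by comparison with vehicle treatment.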

[4] = NCI Yeast Anticancer Drug Screen. Data for the bub3 strain (AID 167); settings: S. cerevisiae bub3 mutant strain, at 50.0 µM, active compounds read high
In short: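 Mutant yeast screening strain plus compound; vehicle-treated cultures serve as the 0% inhibition reference.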

[5] = NCI Yeast Anticancer Drug Screen. Data for the mlh1 rad18 strain (AID 175); settings: S. cerevisiae mlh1 rad18 strain growth inhibition; at 50.0 µM; active compounds read high
In short: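 Inhibition values reflect reduced growth of mutant yeast versus vehicle-treated controls following compound exposure; the mutations affect DNA damage repair.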

Measured: growth inhibition

O=C(O)C(Cc1ccccc1)N1C(=O)c2ccccc2C1=O (stereo not given)
inactive: [1] 1.7% | [2] -35.6% | [3] -19.6% | [4] -36.5% | [5] 5.55%

Cn1c(=O)c2[nH]c(C(=O)O)nc2n(C)c1=O
inactive: [1] 17.4% | [2] 5.7% | [3] 9.35% | [4] -8.3% | [5] 9.85%

CCOC(=O)c1nnc(-c2ccccc2)nc1Cl
inactive: [1] -2.55% | [2] 0.15% | [3] -12.9% | [4] 3.7% | [5] 4%

O=C(Cc1ccccc1)Nc1ccccc1Cl
inactive: [1] -8.1% | [2] 4.55% | [3] 21.2% | [4] 14.7% | [5] 1.95%

CC(C)CCOC(=O)NC(Nc1ccc(F)cc1)(C(F)(F)F)C(F)(F)F
inactive: [1] -10.6% | [2] -40.5% | [3] -13.3% | [4] -5.2% | [5] -25.9%

CC1=C(/C=C/Cl)CC(Cl)C(C)(Cl)C1 (stereo not given)
inactive: [1] -2.25% | [2] -4.5% | [3] 12.5% | [4] -0.45% | [5] -45.2%

C[N+](C)(N)Cc1csc(-c2ccc(Cl)cc2)n1
inactive: [1] -31.3% | [2] -12.7% | [3] -8.1% | [4] -24.6% | [5] -10.5%

CCOC(=O)c1c(SC(=O)c2ccc(C(C)(C)C)cc2)n(-c2ccccc2)c(=S)n(-c2ccccc2)c1=O
inactive: [1] 31.1% | [2] 26.8% | [3] 6.45% | [4] 40% | [5] 18.9%

CCCCCCCCCCCC(=O)OCC1OC(n2cc(F)c(=O)[nH]c2=O)C(NC(=O)OCc2ccccc2)C(O)C1O (stereo not given)
inactive: [1] 62.8% | [2] 31.2% | [3] 18.8% | [4] 18.1% | [5] 24.8%

O=[N+]([O-])c1ccc(/C=C(/c2ccc([N+](=O)[O-])o2)S(=O)(=O)C(Cl)(Cl)Cl)cc1
active: [1] 96.7% | [2] 98.3% | [3] 97.1% | [4] 90.1% | [5] 97.8%

CCOC(=O)CNC(=O)C(CCSCc1ccccc1)NC(=O)OCc1ccccc1 (stereo not given)
inactive: [1] -2.75% | [2] 0.3% | [3] 28.6% | [4] 4.45% | [5] 15.2%

O=C1OC2C(I)C3C(C4CCCCC4)C1C23 (stereo not given)
inactive: [1] 8.3% | [2] 31.8% | [3] 17% | [4] 65.8% | [5] 7.7%

Nc1ncc2ncn(CCO)c2n1
inactive: [1] -22.1% | [2] 23.1% | [3] 1.95% | [4] -6.85% | [5] 3.7%

O=C(O)C(CCc1ccccn1)c1ccccc1 (stereo not given)
inactive: [1] -4.2% | [2] -26.2% | [3] -17.6% | [4] -44.4% | [5] -0.55%

O=C(O)c1ccccc1CC(C(=O)O)C(=O)O
inactive: [1] 14.8% | [2] 3% | [3] 7.95% | [4] -0.6% | [5] 6.15%

NC(=S)N/N=C/c1ccc(OC(=O)Cc2ccccc2)cn1
inactive: [1] 19.7% | [2] 10.1% | [3] 7.1% | [4] 4.55% | [5] 16.4%

O=[N+]([O-])c1cc(F)cc(F)c1Nc1ccccc1
inactive: [1] 2.85% | [2] 2.2% | [3] 3.1% | [4] 0.5% | [5] 17.6%

O=S1(=O)CC(O)C(Br)C1 (stereo not given)
inactive: [1] -6.7% | [2] 10.1% | [3] 4.85% | [4] 2.35% | [5] -10.8%

Cc1ccc(C(=O)c2ccccc2C(=O)O)cc1C
inactive: [1] 4.35% | [2] -17.9% | [3] -18.4% | [4] 9.2% | [5] -18.6%

CC(=O)OC1CCC2(C)C(=CCC3C2CCC2(C)C3CC(Br)C2(O)C(C)=O)C1 (stereo not given)
inactive: [1] 41.9% | [2] 15% | [3] 17.7% | [4] 4.1% | [5] 30.4%

COc1cc2c(cc1OC)C1C(=O)c3c(O)cc4c(c3OC1CO2)C=CC(C)(C)O4 (stereo not given)
inactive: [1] 49.8% | [2] 14.3% | [3] 15.3% | [4] 33.9% | [5] 36.7%

CCN(CC)c1ccc(N=C2C=C(C(=O)Nc3ccccc3)C(=O)c3ccccc32)cc1
inactive: [1] -10.9% | [2] -14.4% | [3] 6.25% | [4] -3.9% | [5] -21.4%

COc1ccc(OC)c(/C=C/C(=O)NC(CO)CSCSC)c1 (stereo not given)
inactive: [1] -0.35% | [2] -3.9% | [3] -10.8% | [4] 21.5% | [5] -24.4%

O=C1c2ccccc2-c2cc(F)ccc21
inactive: [1] 18.3% | [2] -7.4% | [3] -6.25% | [4] 17.6% | [5] -0.1%

Oc1ccccc1/C=N/n1cnnc1
inactive: [1] 8.55% | [2] -3.5% | [3] -4.85% | [4] -10.3% | [5] -19.2%

O=C(Nc1ccccc1)c1cccn1-c1ccccc1
inactive: [1] 2.7% | [2] 12.1% | [3] 13.5% | [4] -19% | [5] -2.95%

COC(=O)Nc1cccc(-c2nc3ccc(NC(=O)OC)cc3c(=O)n2-c2ccccc2)c1
inactive: [1] -26.3% | [2] -22.6% | [3] 8.55% | [4] -15.8% | [5] 5%
